High-throughput results from PubChem.
CaV13 ICDI inh: Primary screen for inhibitors of IQ motif and Ca2+-dependent inactivation inhibitor domain binding in CACNA1D, Förster resonance energy transfer in living cells, …; HEK cells, CFP/YFP FRET ICDI-IQ, plate reader, 10 min; percent FRET-ratio fall versus neutral wells; inhibition, % at 12.3 µM; 0.098% of 340,000 active; AID 743397;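 active means mean replicate inhibition of at least 30% and at least 1% of replicates passing that level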
NSD2 inh: blocks human histone methyltransferase NSD2 | NSD2 peptide methylation, AlphaScreen, 120 min | inhibition, % at 12.5 µM | O96028 | AID 743445 | 0.54% of 310,000 active
N-glyco inh: N-linked glycosylation inhibition; AID 588692; reporter increase, % at 12.5 µM; D54 ERlucT glycosylation luciferase reporter, 24 h; percent of 100 nM tunicamycin response; 0.23% of 360,000 active;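 active means mean luciferase reporter signal, scaled so untreated is 0 and the glycosylation-blocking control 100, at or above a set limit in every replicate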;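 further: luciferase carries N-glycosylation sites so blocking glycosylation raises the light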
ATG4B inhibitor: blocks human ATG4B protease cleavage of LC3 substrate. inhibition, % at 8.33 µM. ATG4B cleavage of LC3-PLA2, NBD-HPC fluorescence, 1 h. AID 504462. 0.51% of 340,000 active; in the data active means inhibition above about 40%
Target sequence (Q9Y4P1 whole entry, looked up): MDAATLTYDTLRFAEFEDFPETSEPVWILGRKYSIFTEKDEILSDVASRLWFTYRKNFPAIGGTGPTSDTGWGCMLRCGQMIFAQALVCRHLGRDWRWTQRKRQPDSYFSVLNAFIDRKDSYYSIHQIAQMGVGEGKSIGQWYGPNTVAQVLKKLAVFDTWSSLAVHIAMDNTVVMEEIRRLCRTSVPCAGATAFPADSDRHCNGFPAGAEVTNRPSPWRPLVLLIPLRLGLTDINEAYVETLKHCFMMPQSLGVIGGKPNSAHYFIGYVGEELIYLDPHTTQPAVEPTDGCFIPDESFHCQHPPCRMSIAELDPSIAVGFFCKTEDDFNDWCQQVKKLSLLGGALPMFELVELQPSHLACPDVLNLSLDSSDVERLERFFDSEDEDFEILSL
DSG3 Ab inh: blocks pemphigus antibody binding to human desmoglein-3. 0.48% of 310,000 active. binding (percent of control), % at 10 µM. P32926. DSG3-coupled beads, scFv-anti-DSG3-GFP binding, flow cytometry; hits give low values;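 active means binding more than 3 SD below its plate's average and above zero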;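 further: hits lower antibody fragment binding to DSG3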
Vif imaging: blocks HIV Vif function; 0.35% of 340,000 active; HEK293T cells, Vif self-association by quenched fluorescence, imaging, 24 h; inhibition, % at 7.49 µM; in the data active means inhibition above about 50%, passing the limit was not always enough
ATG4B confirm: ATG4B (human) inhibition, single-dose confirmed; shares compounds with ATG4B inhibitor; ATG4B protease fluorescent substrate cleavage assay; inhibition, % at 8.33 µM; 92% of 320 active; AID 504757; in the data active means inhibition above about 39%
PLA2 counter: counter-screen for ATG4B inhibitors: human phospholipase A2; shares compounds with ATG4B inhibitor; purified PLA2, NBD-C6-HPC fluorescence, 45 min; inhibition, % at 8.33 µM; 66% of 1,600 active
Target sequence (P04054 whole entry, looked up): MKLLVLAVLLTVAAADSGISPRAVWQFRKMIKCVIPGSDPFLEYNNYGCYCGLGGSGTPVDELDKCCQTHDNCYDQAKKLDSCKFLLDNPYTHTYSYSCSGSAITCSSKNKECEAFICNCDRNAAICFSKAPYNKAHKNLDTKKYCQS
Hits are given with their value; . = inactive; / = not tested or not shown. An excerpt weighted towards active compounds, which were near 1.9% of everything screened. Unless noted, no stated cut-off is given here; in the data, active means inhibition above about 50%; inactive means the rest.

SMILES	CaV13 ICDI inh	NSD2 inh	N-glyco inh	ATG4B inhibitor	DSG3 Ab inh	Vif imaging	PLA2 counter	others
COc1ccc(OC)c(S(=O)(=O)N(C(C)=O)c2ccc3oc(=O)sc3c2)c1	.	.	.	.	.	.	/
CCS(=O)(=O)N1CCN(c2ccnc3cc(Cl)ccc23)CC1	.	.	.	.	.	.	/
Cc1ccc(Cn2c(=O)n(-c3ccccc3)c(=O)c3ccc(C(=O)NCc4ccco4)cc32)cc1	.	/	.	.	.	.	/
COC(=O)c1ccc(COc2nc(C)cc(C)c2C#N)o1	.	.	.	.	.	.	/
CSc1nc(N2CCOCC2)c2c3c(sc2n1)CCC3	.	.	.	49	/	.	50
OCCNc1nc(SCc2ccccc2)nc2sc3c(c12)CCC3	.	.	.	69	.	.	90
CC1CCN(C(=O)c2ccc3c(c2)NC(=O)/C(=C/c2ccccc2)S3)CC1	.	.	.	56	/	.	76
CCN(CC)c1ccc(NC(=O)CSc2ccsc2[N+](=O)[O-])c(C)c1	.	.	.	.	.	/	/
CCc1ccc(Oc2nnnn2-c2ccc(C(N)=O)cc2)cc1	.	.	.	60	.	.	91
O=C(Nc1ccccc1N1CCOCC1)c1cc2ccccc2o1	.	.	.	.	/	.	/
COc1ccc(Cc2nnc(NC(=O)c3cccc(C)c3)s2)cc1	.	.	.	.	.	.	/
COc1ccccc1Nc1nn2c(=O)c3ccc(C(=O)N4CCCC(C)C4)cc3nc2s1 (stereo not drawn)	.	.	.	46	.	.	63
COc1c(Br)cc(C(N)=O)cc1OCc1ccccc1	.	.	.	67	.	/	72
COc1ccccc1OCC(=O)Nc1ccc2c(c1)OCO2	.	.	.	.	.	.	/
CCOC(=O)C1=C(C)Nc2ccccc2N=C1NC(=O)/C=C/c1ccc(OC)cc1OC	.	.	.	.	/	.	/
Nc1ccc(C(=O)Nc2ccc3c(O)cc(S(=O)(=O)O)cc3c2)cc1	.	.	.	.	.	.	/
Cc1cc2c(cc1S(=O)(=O)N1CCN(c3ccc(Cl)cc3)CC1)OCCN2C	.	/	.	.	.	.	/
CC1CCCN(c2sc(S(C)(=O)=O)nc2S(=O)(=O)c2ccc(Cl)cc2)C1 (stereo not drawn)	.	.	.	.	.	.	/
O=C(CSc1nc2ccccc2n1CCc1ccccc1)N1CCOCC1	.	.	.	.	.	.	/
Oc1c(Br)cc(Br)cc1C=NCc1ccccc1	.	.	.	73	.	.	71
O=C(Nc1cccc(N=Cc2cc(Br)cc(Br)c2O)c1)c1ccco1	.	.	.	69	.	.	60
CCn1nc([N+](=O)[O-])c(C(C#N)c2nc3ccccc3n2C)c(Cl)c1=O (stereo not drawn)	.	.	.	72	.	.	75
CCc1ccccc1NS(=O)(=O)c1cc(C)ccc1OC	.	.	.	.	.	.	/
COc1ccc(-c2nnc(Nc3ccc(CC(N)=O)cc3)c3ccccc23)cc1	.	.	.	93	.	.	92
CCOc1cc(/C=C2\N=C(SCC)SC2=O)cc([N+](=O)[O-])c1OC(C)=O	.	.	.	76	.	.	75
SMILES	CaV13 ICDI inh	NSD2 inh	N-glyco inh	ATG4B inhibitor	DSG3 Ab inh	Vif imaging	PLA2 counter	others
COc1ccc(NC(=O)CN(C)C(=O)C(C)N2C(=O)c3ccccc3C2=O)cc1 (stereo not drawn)	.	.	.	.	.	.	/
CN(CC(=O)NCC1CCCO1)S(=O)(=O)c1cc(Cl)ccc1Cl (stereo not drawn)	.	.	.	93	.	.	.
COc1ccc(/C=C2/Sc3ccc(C(=O)N4CCc5ccccc5C4)cc3NC2=O)cc1	.	.	.	69	.	.	82
CCC1=NN(C(=O)c2cccc([N+](=O)[O-])c2)C(O)(c2ccc(C)cc2)C1 (stereo not drawn)	.	.	.	54	.	.	60
CCOc1cc(C(N)=O)cc(Br)c1OCc1ccccc1	.	.	.	46	.	.	60
S=C(NCc1ccc(Cl)cc1Cl)NC1CCCCC1	.	.	.	44	/	.	55
O=C1c2ccccc2N2C(=O)c3ccccc3C2N1Cc1ccccc1 (stereo not drawn)	.	.	.	.	.	.	/
CC(=O)c1cc2c(C)c(C(=O)c3ccccc3)oc2cc1O	.	.	.	40	.	.	.
O=c1oc2ccccc2n1CCCOc1ccccc1	.	/	.	.	.	.	/
CN1CCC(N(C)S(=O)(=O)c2ccc(NC(=O)COc3ccc(F)cc3)cc2)CC1	.	.	.	.	.	.	/
CCc1nnc(NS(=O)(=O)c2ccc(N/C=C\C(=O)c3ccc4ccccc4c3)cc2)s1	.	.	.	50	.	.	.	ATG4B confirm=59
c1ccc2sc(Sc3ncnc4sccc34)nc2c1	.	.	.	.	.	.	/
O=C(O/N=C1/CCSc2ccccc21)c1ccccc1	.	.	.	42	.	.	.	ATG4B confirm=72
COc1cccc(CNC(=O)C2CCN(S(=O)(=O)c3ccc4c(c3)CC(C)N4C(=O)C3CC3)CC2)c1 (stereo not drawn)	.	.	.	56	.	.	58
OC(c1ccc2c(c1)OCO2)c1ncc(-c2ccccc2)[nH]1 (stereo not drawn)	.	.	.	/	/	/	/
COC(=O)COc1ccc(-c2ccc(F)cc2)cc1C=O	.	.	.	43	.	.	59
C[C@@]12C(=O)Nc3ccc(Cl)cc3C(=O)N1[C@H]1c3cc(Cl)ccc3OC[C@@H]1[C@@H]2c1ccccc1	.	/	.	.	.	.	/
Cc1ccc(NC(=S)NNC(=O)c2cccc([N+](=O)[O-])c2)cc1Cl	.	.	.	77	.	.	78
CCN1CCN(CCCNC(=O)c2ccc3c(Cl)c4c(nc3c2)CCCC4)CC1	.	.	.	.	.	.	/
Cc1ccc(C)c(-n2c3nc(=O)n(C)c(=O)c-3cc3ccccc32)c1	.	.	.	.	.	.	/
O=C(Nc1cccc(N=Cc2cc(Cl)cc(Br)c2O)c1)c1ccco1	.	.	.	66	.	.	56
COc1cccc(C(=O)OCC(=O)NC(C)CCc2ccccc2)c1O (stereo not drawn)	.	.	.	.	.	.	/
CCOCCCn1c(=N)c(C(N)=S)cc2c(=O)n3cccc(C)c3nc21	/	.	.	.	/	.	/
Cc1c(Cl)cccc1NC(=S)NCCC(c1ccccc1)c1ccccc1	/	.	.	91	/	.	93
Cc1nn(CC(=O)N2CCOCC2)c(=O)c2c1sc1ccccc12	.	.	.	.	.	.	/
